We go through 18 compounds from ChEMBL document CHEMBL5606460, “ASAP - DENV-2 NS2B-NS3 protease fluorescence single point” (2024).

The target in the assay is Genome polyprotein (dengue virus type 2) (UniProt P29990).
The mark [1] stands for this setting: Thailand/16681/1984, Concentration 25.0 uM, Number of replicates 1.0.

Among all 2,000 compounds or so, about 110 (5.5%) showed an effect of 50% or more. The list comes from a sample in which strong results are over-represented; it also holds similar structures and randomly drawn compounds. Non-standard residues stand in square brackets, D forms with d. Residues, ends and D or L forms follow the SMILES beside them. Phg = N[C@H](C(=O)O)c1ccccc1; 4Amb = NCc1ccc(C(=O)O)cc1; Nle = CCCC[C@H](N)C(=O)O

Take `Cn1c(C(=O)Nc2cc(Cl)cc(C(=O)NC(C)(C)CO)c2)cccc1=O`: the inhibition (Thailand/16681/1984, Concentration 49.5 uM, Number of replicates 2.0, Standard deviation 0.4081268580659683 %) was -0.99%; the inhibition (Thailand/16681/1984, Concentration 99.01 uM, Number of replicates 2.0, Standard deviation 2.113430221710736 %) was -1.01%; the inhibition (Thailand/16681/1984, Concentration 198.0 uM, Number of replicates 2.0, Standard deviation 2.072570516879941 %) was 0.352%.
Consider `NCc1cn(C2CCN(c3nc(-c4ccccc4)cs3)CC2)nn1`, for which the inhibition (Thailand/16681/1984, Concentration 49.5 uM, Number of replicates 2.0, Standard deviation 0.032513427640456005 %) is -4.62%; the inhibition (Thailand/16681/1984, Concentration 99.01 uM, Number of replicates 2.0, Standard deviation 1.6651164489567518 %) is -3.29%; the inhibition (Thailand/16681/1984, Concentration 198.0 uM, Number of replicates 2.0, Standard deviation 1.091599962537426 %) was determined as 0.094%.
Take `CC1(C)C[C@]1(CNC(=O)C1CCN(c2ccc(C=O)cc2)CC1)c1ccccc1`: the inhibition under setting [1] was 12.2%.
Same read-out and setting: the same measure for `O=Cc1ccc(N2CCC(C(=O)N3CCc4c(Br)cccc4C3)CC2)cc1`: 2.83%.
Regarding `Cc1cc(CO)c2cccc(NC(=O)c3nc(N)n[nH]3)c2n1`, the inhibition is, setting by setting: (Thailand/16681/1984, Concentration 49.95 uM, Number of replicates 2.0, Standard deviation 1.7045480288991801 %) 42.6%; (Thailand/16681/1984, Concentration 99.9 uM, Number of replicates 2.0, Standard deviation 15.015963199334223 %) 67.3%.
Turning to `Cc1cc(CO)c2cccc(Cc3ccccc3NC(=O)c3nc(N)n[nH]3)c2n1`, the inhibition is, setting by setting: (Thailand/16681/1984, Concentration 49.95 uM, Number of replicates 2.0, Standard deviation 1.581349166072865 %) 0.804%; (Thailand/16681/1984, Concentration 99.9 uM, Number of replicates 2.0, Standard deviation 1.2268610426733166 %) 4.88%.
Take `Cc1cc(CO)c2cccc(Cc3cccc(NC(=O)c4nc(N)n[nH]4)c3)c2n1`: the inhibition (Thailand/16681/1984, Concentration 49.95 uM, Number of replicates 2.0, Standard deviation 2.1470069511188496 %) came to 1.75% and the inhibition (Thailand/16681/1984, Concentration 99.9 uM, Number of replicates 2.0, Standard deviation 2.660737289988502 %) came out at 8.09%.
For the compound `O=C(NCCc1cncnc1)c1cn([C@H]2CCCNC2)nn1`, the inhibition by setting is: (Thailand/16681/1984, Concentration 49.5 uM, Number of replicates 2.0, Standard deviation 3.1505652659838077 %) -3.39%; (Thailand/16681/1984, Concentration 99.01 uM, Number of replicates 2.0, Standard deviation 0.03260817375590849 %) -4.66%; (Thailand/16681/1984, Concentration 198.0 uM, Number of replicates 2.0, Standard deviation 5.615654862136011 %) -0.277%.
With `Clc1ccc2[nH]cc(Cc3ccc(-c4nn[nH]n4)cc3)c2c1`, the inhibition (Thailand/16681/1984, Concentration 99.5 uM, Number of replicates 2.0, Standard deviation 0.137702183454793 %) turned out to be 89.8% and the inhibition (Thailand/16681/1984, Concentration 295.6 uM, Number of replicates 2.0, Standard deviation 0.013886206472581278 %) was found to be 98.9%.
For the compound `O=C(O)[C@H](c1c[nH]c2ccccc12)N1CCC(c2cnc3ccc[nH]c2-3)CC1`, the inhibition was -1.93% (Thailand/16681/1984, Concentration 49.5 uM, Number of replicates 2.0, Standard deviation 2.9336110336729484 %); -1.4% (Thailand/16681/1984, Concentration 99.01 uM, Number of replicates 2.0, Standard deviation 1.2688833051000123 %); 0.519% (Thailand/16681/1984, Concentration 198.0 uM, Number of replicates 2.0, Standard deviation 1.8509089452057481 %).
Take `CC(=O)N[C@H](C(=O)Nc1cccc(C(N)=O)c1)c1ccc(OCc2ccccc2)cc1`: the inhibition reads like this: (Thailand/16681/1984, Concentration 49.5 uM, Number of replicates 2.0, Standard deviation 1.41100239398505 %) -2.21%; (Thailand/16681/1984, Concentration 99.01 uM, Number of replicates 2.0, Standard deviation 6.402498423083348 %) 0.486%; (Thailand/16681/1984, Concentration 198.0 uM, Number of replicates 2.0, Standard deviation 5.599350943845451 %) 0.73%.
For the compound `CCCCCC(=O)N[C@@H](Cc1ccccc1)C(=O)NCc1cccc(CN)c1`, the inhibition reads like this: (Thailand/16681/1984, Concentration 49.5 uM, Number of replicates 2.0, Standard deviation 0.5911657110409295 %) -0.287%; (Thailand/16681/1984, Concentration 99.01 uM, Number of replicates 2.0, Standard deviation 0.7592516208074989 %) -0.251%; (Thailand/16681/1984, Concentration 198.0 uM, Number of replicates 2.0, Standard deviation 1.593950905190228 %) -0.639%.
As for `CCCC[C@H](NC(C)=O)C(=O)N[C@H](C(=O)Nc1ccc(C(N)=O)cc1)c1ccc(OCc2ccccc2)cc1`, the inhibition (Thailand/16681/1984, Concentration 49.5 uM, Number of replicates 2.0, Standard deviation 2.073896751762033 %) was -0.623%; the inhibition (Thailand/16681/1984, Concentration 99.01 uM, Number of replicates 2.0, Standard deviation 0.38726109133313447 %) was 4.02%; the inhibition (Thailand/16681/1984, Concentration 198.0 uM, Number of replicates 2.0, Standard deviation 0.14852549415239058 %) came to 23%.
Turning to `CCCC[C@H](NC(C)=O)C(=O)N[C@H](C(=O)NCc1ccc(CN)cc1)c1ccccc1`, the inhibition was 0.537% (Thailand/16681/1984, Concentration 49.5 uM, Number of replicates 2.0, Standard deviation 1.3580554366166637 %); 14.1% (Thailand/16681/1984, Concentration 99.01 uM, Number of replicates 2.0, Standard deviation 18.440494023113153 %); 56% (Thailand/16681/1984, Concentration 198.0 uM, Number of replicates 2.0, Standard deviation 14.8908767477505 %).
As for `CCCC[C@H](NC(C)=O)C(=O)N[C@@H](C(=O)NCc1ccc(C(N)=O)cc1)c1ccc(OCc2ccccc2)cc1`, the inhibition runs as follows: (Thailand/16681/1984, Concentration 49.5 uM, Number of replicates 2.0, Standard deviation 1.1393107429607887 %) -2.14%; (Thailand/16681/1984, Concentration 99.01 uM, Number of replicates 2.0, Standard deviation 1.3468928227151291 %) -2.15%; (Thailand/16681/1984, Concentration 198.0 uM, Number of replicates 2.0, Standard deviation 1.6817028564994563 %) -0.786%.
Turning to `CCCC[C@H](NC(C)=O)C(=O)N[C@H](C(=O)NCc1ccc(CN)cc1)c1ccc(OCc2ccccc2)cc1`, the inhibition (Thailand/16681/1984, Concentration 49.5 uM, Number of replicates 2.0, Standard deviation 1.556187076043376 %) is -3.73%; the inhibition (Thailand/16681/1984, Concentration 99.01 uM, Number of replicates 2.0, Standard deviation 1.4164928639405643 %) stood at 9.94%; the inhibition (Thailand/16681/1984, Concentration 198.0 uM, Number of replicates 2.0, Standard deviation 0.0753329398535839 %) was found to be 99.6%.
`CCCC[C@H](NC(C)=O)C(=O)N[C@H](C(=O)Nc1cccc(C(N)=O)c1)c1ccc(OCc2ccccc2)cc1`: the inhibition is -0.513% (Thailand/16681/1984, Concentration 49.5 uM, Number of replicates 2.0, Standard deviation 1.3015902921422546 %); 3.33% (Thailand/16681/1984, Concentration 99.01 uM, Number of replicates 2.0, Standard deviation 0.5153915569037094 %); 8.87% (Thailand/16681/1984, Concentration 198.0 uM, Number of replicates 2.0, Standard deviation 0.5711740910196359 %).
For `CCCC[C@H](NC(C)=O)C(=O)N[C@H](C(=O)NCc1ccc(C(N)=O)cc1)c1ccccc1` (Ac-[Nle]-[Phg]-[4Amb]-NH2), the inhibition (Thailand/16681/1984, Concentration 49.5 uM, Number of replicates 2.0, Standard deviation 0.4432432329236086 %) is -1.46%; the inhibition (Thailand/16681/1984, Concentration 99.01 uM, Number of replicates 2.0, Standard deviation 0.9541533154251546 %) was -0.354%; the inhibition (Thailand/16681/1984, Concentration 198.0 uM, Number of replicates 2.0, Standard deviation 1.9838414541082603 %) is 1.79%.

A word on the inhibition: it is the relative decrease from the control value, in per cent.
